Bioassay records from PubChem BioAssay.
Only some compounds are listed: those with a hit (about 4% of all), similar ones and a draw of the others.
TRPM1 prom inh: inhibitors of MITF-dependent TRPM1 promoter reporter, primary screen, cell-based, SK-MEL-5, single point, luciferase; SK-MEL-5 TRPM1 promoter luciferase, 24 h; 330,000 compounds, 0.83% hits; inhibition, % at 12.5 µM;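 active means mean inhibition across replicates of 60% or more, whatever share of single replicates reaches that level; inconclusive means some that reach 60%, reason not given; inactive means mean inhibition across replicates below 60%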
PAX8 reporter: inhibitors of PAX8-driven TPO luciferase reporter, primary screen, RMG-I cells, single concentration; inhibition, % at 12.6 µM; 360,000 compounds, 1.2% hits; SteadyGlo, 24 h;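 active means mean replicate inhibition at least 60% with every replicate also reaching 60%; inconclusive means only one of the two criteria is met; inactive means mean below 60% and not all replicates reaching 60%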;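 further: luciferase light reporting Pax8 driven TPO promoter activity; plate controls were median of neutral control wells for no effect and mitoxantrone controls for full effect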
esBAF inh: Bmi1 luciferase reporter increase in mESCs, primary screen, esBAF inhibitor project, mouse ES cells, Bmi1 luciferase knock-in, single point. reporter increase, % at 12.5 µM. AID 602393, 2012. 350,000 compounds, 2% hits. 24 h; 100% = twice the neutral-well signal; in the data active means activation above about 40%; inconclusive means no clear call, values can overlap the other calls;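 further: 0% = median of the plate's neutral control wells and 100% = double that signal; a rise in the Bmi1 reporter signal indicates esBAF inhibition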
Wnt act: Wnt/beta-catenin pathway activators, primary screen, cell-based, plate reader, single point. Wnt/beta-catenin reporter cell assay, activator. 300,000 compounds, 1.2% hits. AID 743398, 2014. activation, % at 9.35 µM; in the data active means activation above about 30%, passing the limit was not always enough; inconclusive means no clear call, values can overlap the other calls;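 further: 0% = neutral control wells and 100% = positive control wells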
MITF TRPM1 HTS: activators of MITF-driven TRPM1 promoter reporter, primary screen, cell-based, SK-MEL-5, luciferase, single point; SK-MEL-5 TRPM1-promoter luciferase, 24 h; % of positive control, neutral wells = 0; activation, % at 12.5 µM; 300,000 compounds, 0.75% hits; AID 588334, 2011;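 active means mean activation of at least 80% with every replicate also reaching 80%; inconclusive means mean reaches 80% but some replicate falls short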;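 further: 0% = neutral control wells and 100% = parthenolide positive control wells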
EWS-Fli inh: EWS/Fli-driven NR0B1 reporter inhibitors, primary screen, A673 cells, NR0B1 luciferase, luminescence, MLPCN library | inhibition, % at 12.6 µM | viability-normalised | 350,000 compounds, 0.67% hits;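 active means mean inhibition of at least 50% after viability correction, with every replicate also passing that limit; inconclusive means mean reaches 50% but only one of two replicates passes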;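 further: firefly luciferase signal divided by Alamar Blue viability fluorescence both relative to DMSO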
Ring1 derepress: Ring1 mRNA increase in mouse ESCs, confirmation, esBAF inhibitor project, cell-based, mouse ESC, RT-qPCR, cherry-pick; mouse ESC E14, Ring1 mRNA RT-qPCR fold change; shares compounds with esBAF inh; fold change at 33 µM; 550 tested, under 10 active;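 active means Ring1 gene expression raised more than 2-fold over untreated cells in both replicates at either tested dose; inconclusive means only one replicate above 2-fold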;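 further: Ring1 transcript normalised to actin housekeeping signal by TaqMan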
esBAF Fgf4 qPCR: Fgf4 mRNA decrease in mouse ESCs, confirmation, esBAF inhibitor project, cell-based, mouse ESC, RT-qPCR, cherry-pick | shares compounds with esBAF inh | mouse ESC E14, Fgf4 mRNA qPCR fold change; active compounds read low | Fgf4 expression fold change at 33 µM | 550 compounds, 4% hits;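 active means Fgf4 expression under 0.8 fold of control in both repeat measurements at one or both tested doses; inconclusive means under 0.8 fold in just a single repeat measurement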;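 further: Fgf4 transcript normalised to actin in duplex TaqMan qPCR; cells exposed to compound for 24 h before lysis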
esBAF Bmi1 qPCR: esBAF inhibition via Bmi1 de-repression, confirmation, cell-based, RT-qPCR, mouse ESC, single point, cherry-pick; shares compounds with esBAF inh; mouse ESE14 ES cells, Bmi1 mRNA qPCR fold; active compounds read high; fold change at 33 µM; 550 tested, under 10 active;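 active means Bmi1 expression fold change above 6 at either tested concentration, seen in replicate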;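 further: higher fold means more Bmi1 de-repression and stronger esBAF inhibition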
A549 tox SP: A549 cell cytotoxicity, cytotoxicity control, plate reader, single point, cherry-pick; shares compounds with esBAF inh; cell viability change % (negative = cytotoxic), % at 25 µM, hits read low; 550 tested, under 10 active; AID 743188, 2013; call rule not given here
HepG2 cytotox SP: HepG2 cell cytotoxicity, cytotoxicity control, plate reader, single point, cherry-pick; shares compounds with esBAF inh; active compounds read low; activity change, negative = inhibition, % at 25 µM; 550 compounds, 4% hits; in the data active means activity change below about -50%
HEK293 cytotox SP: HEK293 cell cytotoxicity, cytotoxicity control, plate reader, single point, cherry-pick; shares compounds with esBAF inh; activity change, negative = inhibition, % at 25 µM, hits read low; 550 compounds, 3% hits; AID 743190, 2013; in the data active means activity change below about -38%, passing the limit was not always enough
* marks the source's active call; other numbers are inactive results; u = inconclusive; x = no result given.

SMILES | TRPM1 prom inh | PAX8 reporter | esBAF inh | Wnt act | MITF TRPM1 HTS | EWS-Fli inh | Ring1 derepress | esBAF Fgf4 qPCR | esBAF Bmi1 qPCR | A549 tox SP | HepG2 cytotox SP | HEK293 cytotox SP
C[C@@H]1CN([C@@H](C)CO)C(=O)c2cc(NC(=O)Cc3ccccc3)ccc2O[C@@H](C)CCCCO[C@@H]1CN(C)Cc1ccc(C(=O)O)cc1 | x | 1.9 | -3.3 | x | x | 1.7 | x | x | x | x | x | x
COC(=O)CN(C)C(=O)c1ccc2nc(Cc3cccc(Cl)c3)oc2c1 | -98.6 | -112.4 | 65.8* | 22.8 | 106.7* | -92.9 | 1.16 | 1 | 1.28 | -17.7 | -19.7 | -13.9
O=C(Nc1ccc2c(c1)OCO2)c1cnn2c(C(F)(F)F)cc(-c3ccco3)nc12 | 4.1 | x | -6.5 | -0.7 | -2.6 | x | x | x | x | x | x | x
O=c1c2ccccc2sc2ccccc12 | -38.5 | -4.3 | 57.5* | 14.1 | 35.8 | -44.6 | 0.963 | 1.05 | 2.04 | -13.4 | 7.1 | -13.9
COc1ccc(-c2cc(=O)c3ccc(O)cc3o2)cc1 | -81.6 | x | 18.2 | 3.2 | u | -69.1 | x | x | x | x | x | x
COc1cc(O)c2c(c1)OC(c1ccc(O)cc1)CC2=O (stereo not drawn) | -12.4 | x | 1.5 | -1.9 | 13.1 | -3.9 | x | x | x | x | x | x
COc1ccc(OCc2cc(C(=O)NC(C)c3csc(C)n3)no2)c(Cl)c1 (stereo not drawn) | -62.5 | -217.2 | 66.2* | 29.0 | 64.1 | x | 1.18 | 0.832 | 1.22 | -3.8 | -28.7 | -11.9
c1ccc(Oc2cc(-c3ccccc3)ncn2)cc1 | -103.1 | x | 77.2* | x | x | x | 1.28 | u | 1.82 | -4.8 | -15.1 | -1.9
CC(=O)N1CC(=O)N2[C@@H](CO)[C@H](c3ccc(-c4ccc(C)cc4)cc3)[C@@H]2C1 | x | -2.5 | x | x | x | 9.7 | x | x | x | x | x | x
Cc1ccnc(NC(=O)c2ccc3c(c2)C(=O)N(CC(C)C)C3=O)c1 | -61.9 | -166.2 | 74.3* | 15.5 | 60.7 | -65.0 | 1.22 | 0.84 | 1.48 | -12.7 | 1.2 | -13.2
Cc1ccc(OCn2c(=O)sc3ccccc32)cc1 | -80.3 | x | 66.1* | 16.8 | 74.1 | -101.8 | 1.12 | 1.23 | 1.43 | -10.3 | -10.6 | -15.6
COc1ccccc1NC(=O)Cn1nnc(-c2ccccc2NC(=O)c2cc3ccccc3oc2=O)n1 | -36.0 | x | 65.7* | 4.0 | 38.2 | -30.9 | 1.05 | 0.872 | 1.5 | -6.7 | -2.6 | -12.7
COc1ccc(NC(=O)N(C)C[C@@H]2Oc3ncc(-c4cccnc4)cc3C(=O)N([C@H](C)CO)C[C@@H]2C)cc1 | x | -11.3 | -1.6 | x | x | -2.0 | x | x | x | x | x | x
Cc1cccc(Oc2ccc(Cl)cc2N)c1 | -45.6 | -62.7 | 72.0* | 7.4 | 49.1 | -65.3 | 1.16 | 1.05 | 1.46 | -10.2 | -10.6 | -1.0
COc1cccc(-c2cc(C(=O)Nc3ccc4c(c3)OCO4)no2)c1 | x | -79.3 | 29.1 | 2.7 | x | -17.9 | x | x | x | x | x | x
O=C(Nc1ccccc1N1CCOCC1)c1cc2ccccc2o1 | -6.2 | 7.3 | 16.7 | 7.1 | 8.7 | -21.0 | x | x | x | x | x | x
CC(NC(=O)c1cc(COc2ccc(-n3cncn3)cc2)on1)c1ccc(F)cc1 (stereo not drawn) | x | -66.9 | 58.9* | 15.6 | x | -49.6 | 1.14 | u | 1.55 | -11.9 | 44.6 | 12.9
O=C(C[C@H]1C=C[C@H](NC(=O)Nc2ccccc2F)[C@@H](CO)O1)NCc1ccc(F)cc1 | x | -5.7 | -0.9 | x | x | 5.7 | x | x | x | x | x | x
Nc1ccc(NC(=O)NC2CCCCC2)cc1 | 6.7 | -53.0 | 3.5 | 4.9 | -7.6 | -1.5 | x | x | x | x | x | x
OC(c1ccccc1)c1nc(-c2ccc3c(c2)OCO3)cs1 (stereo not drawn) | x | -235.3 | 61.0* | -3.1 | x | -120.7 | 0.988 | 0.836 | 1.31 | -7.9 | -7.9 | -6.6
CC(=O)Nc1c(Cl)c2c(c(Cl)c1Br)-c1ccc(Cl)cc1C2 | 9.0 | 34.9 | 0.4 | -3.6 | -6.6 | 19.1 | x | x | x | x | x | x
COc1cccc(NC(=O)c2sc3nc4n(c(=O)c3c2C)CCC4)c1 | -68.5 | -124.2 | 57.3* | 14.7 | 76.7 | -103.6 | 1.13 | 1 | 1.13 | -13.7 | -10.7 | -9.8
COc1ccc2c(c1)nc(-c1cccc(Br)c1)c(=O)n2C(c1ccccn1)c1nc2ccccc2[nH]1 (stereo not drawn) | x | -112.4 | 72.4* | -0.1 | x | -106.6 | 1.39 | 1.05 | 2.05 | 0.6 | -17.2 | 5.6
Oc1ccccc1/C=N/N1CCN(c2ccccn2)CC1 | -69.8 | -96.5 | 78.4* | 37.8* | 70.6 | -78.2 | 1.07 | 1.08 | 1.35 | -17.6 | -9.0 | -19.5
CCc1ccc(N(C(=O)c2ccco2)C(C(=O)NC2CCCC2)c2cccnc2)cc1 (stereo not drawn) | 6.5 | 2.0 | 11.6 | 3.3 | -5.7 | -0.8 | x | x | x | x | x | x
SMILES | TRPM1 prom inh | PAX8 reporter | esBAF inh | Wnt act | MITF TRPM1 HTS | EWS-Fli inh | Ring1 derepress | esBAF Fgf4 qPCR | esBAF Bmi1 qPCR | A549 tox SP | HepG2 cytotox SP | HEK293 cytotox SP
COc1cc(C2Nc3cc(Cl)c(S(N)(=O)=O)cc3S(=O)(=O)N2)ccc1OCc1ccccc1 (stereo not drawn) | -40.2 | -118.1 | u | -2.7 | 46.3 | x | 0.947 | 1.01 | 1.5 | 0.8 | -51.3* | -3.1
COc1ccc(-c2cn(CC[C@H]3CC[C@H](NC(=O)Nc4ccc(F)cc4)[C@@H](CO)O3)nn2)cc1 | x | -26.2 | x | x | x | -8.7 | x | x | x | x | x | x
COc1ccc(S(=O)(=O)Nc2ccc3c(c2)C(=O)N([C@H](C)CO)C[C@H](C)[C@H](CN(C)Cc2ccc(C(F)(F)F)cc2)OCCCC[C@@H](C)O3)cc1 | x | 47.3 | 9.2 | x | x | 0.9 | x | x | x | x | x | x
CC(O)[C@H]1CN=C(N)N1CCc1cc(C(F)(F)F)cc(C(F)(F)F)c1 (stereo partly drawn) | -7.6 | -17.5 | -8.3 | -4.5 | 8.1 | 15.7 | x | x | x | x | x | x
COc1ccc(Cc2nc3ccc(C(=O)NCCCSC)cc3o2)cc1OC | -28.4 | -28.2 | 77.1* | 19.7 | x | -86.1 | 0.943 | 0.974 | 1.29 | -9.0 | -45.9 | -5.2
COc1ccc(S(=O)(=O)Nc2cc(C(=O)NC3CCCCCC3)ccc2N2CCOCC2)cc1 | -43.7 | x | 37.7 | x | 48.1 | x | 1.06 | 1 | 1.85 | 3.7 | -46.1 | -4.7
COc1cccc(N2CCN(C(=O)c3ccc4nc(N5CCCCC5)sc4c3)CC2)c1 | -36.0 | -168.8 | 63.6* | 27.2 | 38.4 | -87.4 | 1.08 | u | 1.08 | -3.6 | 7.6 | -22.0
CCOc1ccccc1CNC(=O)c1cc2oc3ccccc3c2n1C | -0.9 | -5.0 | 7.1 | -4.2 | x | x | x | x | x | x | x | x
CCC(=O)N1C[C@H](O)COC[C@H]2O[C@@H](CC(=O)NC)CC[C@@H]21 | x | -20.4 | 0.5 | x | x | 6.8 | x | x | x | x | x | x
